Rows were chosen to be rich in hits. Some 0.9% of all compounds tested hit in one or more screens of this group.
PPARg SRC-2 ag: agonists of SRC-2 recruitment by human PPARgamma; actives 0.34% (n = 200,000); PPARgamma LBD-SRC-2 recruitment, biochemical; activation, % at 8 µM; P37231; in the data active means activation above about 22%;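 further: 0% = vehicle and 100% = reference agonist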
Target sequence (P37231 whole entry, looked up, the tested form may be a part): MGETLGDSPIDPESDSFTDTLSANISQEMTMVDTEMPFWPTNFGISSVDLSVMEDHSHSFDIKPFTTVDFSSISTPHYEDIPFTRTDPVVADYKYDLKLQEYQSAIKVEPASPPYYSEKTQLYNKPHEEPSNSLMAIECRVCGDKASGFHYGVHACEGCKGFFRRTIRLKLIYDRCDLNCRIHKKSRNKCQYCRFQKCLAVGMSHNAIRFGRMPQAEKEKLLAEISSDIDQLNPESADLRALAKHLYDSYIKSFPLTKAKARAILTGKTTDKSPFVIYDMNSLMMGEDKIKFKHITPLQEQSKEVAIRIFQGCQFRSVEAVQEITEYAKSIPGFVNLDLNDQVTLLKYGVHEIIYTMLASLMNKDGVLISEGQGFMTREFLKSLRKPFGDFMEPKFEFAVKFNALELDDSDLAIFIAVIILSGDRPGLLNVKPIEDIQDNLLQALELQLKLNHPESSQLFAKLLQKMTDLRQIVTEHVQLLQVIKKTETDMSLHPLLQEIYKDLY
SRC3 TRFRET art: flags TR-FRET format artefacts in PPARgamma SRC-3 recruitment agonist screen; TR-FRET ratio at 8 µM; TR-FRET artefact counter-screen, PPARgamma/SRC-3 format; hits give high values; actives 0.39% (n = 99,000); AID 1048
PPARg SRC1 recr: agonists of human PPARgamma SRC-1 coactivator recruitment. P37231. PPARgamma-SRC-1 coactivator recruitment biochemical assay. activation, % at 8 µM. actives 0.41% (n = 200,000). AID 631; in the data active means activation above about 19%;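 further: 0% = DMSO and 100% = reference agonist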
PPARg SRC3 recr: promotes SRC-3 coactivator recruitment by human PPARgamma. P37231. biochemical PPARgamma/SRC-3 coactivator recruitment assay. activation, % at 8 µM. actives 0.26% (n = 200,000); in the data active means activation above about 23%;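 further: 0% = DMSO and 100% = reference agonist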
TR-FRET SRC-2 ct: TR-FRET artefact, counter-screen to PPARgamma/SRC-2 agonist assay | hits give high values | TR-FRET ratio at 8 µM | actives 0.4% (n = 200,000)
SRC1 TRFRET art: TR-FRET artefact, counter-screen to PPARgamma/SRC-1 agonist assay; actives 0.34% (n = 99,000); TR-FRET ratio at 8 µM; TR-FRET detection artefact counter-screen, emission ratio; hits give high values; AID 1051; in the data active means TR-FRET ratio above about 2300
An asterisk follows results filed as active; / = not tested or not shown. Unless noted, no stated cut-off is given here; in the data, active means TR-FRET ratio above about 2000; inactive means the rest.

SMILES	PPARg SRC-2 ag	SRC3 TRFRET art	PPARg SRC1 recr	PPARg SRC3 recr	TR-FRET SRC-2 ct	SRC1 TRFRET art
Cc1cccc(N(CC(=O)N2CCN(c3ccc(F)cc3)CC2)S(C)(=O)=O)c1C	0	1507	29*	2	1524	2469*
N#Cc1cc2c(nc1SCc1ccccc1)CCC2	13	/	85*	8	1654	/
COc1ccc(OCC(=O)NC(=S)Nc2ccc3c4c(cccc24)CC3)cc1	3	2132*	8	13	1730	2059
CCc1cc2c(=O)n(CCC(C)C)c(=S)[nH]c2s1	8	1765	11	10	1976*	2042
S=c1nc(SCc2ccccc2)[nH]c2ccccc12	21	2007	-2	15	2041*	2318*
O=S(=O)(c1ccc(N2CCN(S(=O)(=O)c3ccc4c(c3)OCCO4)CC2)nc1)N1CCCC1	12	/	18	34*	2273*	/
CC(C)CCSc1nc(N)c(C#N)cc1C#N	16	/	11	-2	2957*	/
Cc1ccc(S(=O)(=O)N2CCCCC2)cc1NC(=O)CSc1nccn1C	-4	1625	4	3	1736	2368*
CCCC(=O)NCc1ccc2c(c1)cc(C)n2C	-2	/	9	-1	1636	/
CCOC(=O)C1CCN(c2ccc([N+](=O)[O-])c(C(C)=O)c2)CC1	1	1349	0	-3	1371	1769
COc1ccc(C2=NN(C(=O)CSc3nc4ccccc4s3)C(c3ccc(OC)cc3)C2)cc1 (stereo not drawn)	-6	1447	7	-2	1438	1938
O=C(Nc1ccc2oc(-c3ccc4ccccc4c3)nc2c1)c1ccc2c(c1)OCCO2	7	/	27*	7	1469	/
Nc1cc(S(=O)(=O)N2CCCCC2)ccc1Oc1ccccc1	1	1629	4	3	1450	1732
O=C(N/N=C/c1cccs1)c1ccc(NC(=O)c2ccccc2Cl)cc1	-2	1574	-7	-2	1642	1581
Cc1ccc(NC(=O)CCN2C(=O)OC(C)(C)C2(C)O)cc1 (stereo not drawn)	3	1453	2	5	1651	1731
Cn1c(=O)cc(OCC(=O)NCCCN2CCN(Cc3ccccc3)CC2)c2ccccc21	8	/	3	4	1472	/
O=C(Cn1cc(C(F)(F)F)ccc1=O)N/N=C/c1ccccc1	-1	1534	3	1	1536	1866
Cc1cc(C)c(C#N)c(SCc2cc3c(cc2Cl)OCO3)n1	56*	/	3	-5	2388*	/
COc1ccc(-c2csc(N(CCCN(C)C)C(=O)c3cccs3)n2)cc1	2	1557	2	0	1458	1918
Cc1nnc(SCC(=O)N(C)c2ccccc2)n1Cc1ccccc1	11	1295	-5	0	1464	1931
Cc1nnc(SCC(=O)N2c3ccccc3CC2C)[nH]c1=O (stereo not drawn)	1	1536	-1	0	1516	1568
COC(=O)CN(n1cnnc1)S(=O)(=O)c1ccc(C)cc1	5	/	0	-5	1568	/
Cc1sc2nc[nH]c(=S)c2c1-c1ccccc1	-2	1690	4	0	1597	1978
O=C(COC(=O)c1ccc(-c2nnc(-c3ccccc3)o2)cc1)c1ccccc1	15	1850	5	3	2098*	2073
COC(=O)[C@@]1(Cc2ccc(OC)cc2)[C@H]2c3cc(C(=O)N4CCCC4)n(Cc4ccc(C)o4)c3C[C@H]2CN1C(=O)c1ccccc1	-6	1324	1	1	1393	1769
SMILES	PPARg SRC-2 ag	SRC3 TRFRET art	PPARg SRC1 recr	PPARg SRC3 recr	TR-FRET SRC-2 ct	SRC1 TRFRET art
O=C(Nc1cccc(Cl)c1)C1C2CCC3C(CCC21)C3(Cl)Cl (stereo not drawn)	-5	1506	-3	-2	1398	1441
N#Cc1c(-c2ccc(Br)cc2)cc(-c2cccnc2)nc1N	1	2107*	6	11	1568	1900
Cc1ccc(-c2[nH]c3ccccc3c2SCCNC(=O)c2cc3ccccc3oc2=O)cc1	4	1709	7	6	1384	1683
COc1ccccc1C(=O)C1CCCN(C(=O)CSc2ccccn2)C1 (stereo not drawn)	24*	1487	4	3	1688	1966
N#C/C(=C\c1cccc2ccccc12)c1nn(-c2ccccc2)c(N)c1C#N	17	/	19*	16	1650	/
O=C(Nc1ncccc1Cl)C(Sc1ccccc1)c1ccccc1 (stereo not drawn)	-5	/	0	1	1503	/
CSc1ccccc1NC(=O)Cn1c(-c2cscn2)nc2ccccc21	1	/	24*	3	1477	/
N#CC1=C2SCN(c3ccccc3)CN2C(=O)CC1c1c(Cl)cccc1Cl (stereo not drawn)	2	/	-4	6	1514	/
CCc1nnc(NC(=O)CSc2ncnc3c2oc2ccccc23)s1	11	/	86*	5	1593	/
O=C(CCn1c(=S)oc2ccccc21)Nc1ccc(F)cc1	0	1616	7	2	1550	1871
O=C(N/N=C/c1cnc(N2CCCCC2)s1)c1ccc(Cl)cc1	6	1706	21*	4	1811	1954
CC(C)c1ccccc1-n1c(SCC(=O)c2ccc3c(c2)NC(=O)CO3)nc2ccccc2c1=O	-1	2760*	0	11	2160*	2916*
NC(=S)Nc1cccc2cc3ccccc3cc12	22*	/	14	16	1632	/
Cc1cc(C(=O)CSc2nn3c(=O)c(C(C)(C)C)nnc3s2)c(C)n1-c1ccc(F)cc1	13	/	9	22	2070*	/
O=C(Nc1nc2c(ccc3ccccc32)s1)c1cc([N+](=O)[O-])ccc1N1CCOCC1	-8	1643	4	-1	1851	2030
O=C(c1cccc(C(F)(F)F)c1)N1CCN(c2cc(=O)[nH]nc2-c2ccccc2)CC1	-10	/	-9	33*	1357	/
O=C(CCc1nnc(CCCc2ccccc2)o1)NCC(F)(F)F	1	1677	6	-2	1549	1657
O=c1cc(Cn2ccnc2)c2cc3c(cc2o1)CCC3	0	/	0	29*	1355	/
Cc1cccc(C(C)C)c1NC(=O)c1ccc(COc2ccc3c(C)cc(=O)oc3c2)cc1	19	2221*	14	11	2255*	2539*
Cc1[nH]c2ccccc2c1/C=N/Nc1ccccn1	10	1761	15	9	2002*	1781
COc1ccc(OC)c(C2C(C(=O)c3cccs3)=C(O)C(=O)N2c2cc(C)on2)c1 (stereo not drawn)	2	/	-6	-2	1544	/
CCNc1nc(OC)nc(SCC(=O)Nc2ccccc2)n1	7	1675	2	2	1458	1775
CC1CCc2c(sc(NC(=O)COC(=O)c3ccc(O)cc3)c2C#N)C1 (stereo not drawn)	0	1747	-1	-1	1473	1822
O=C(Nc1ccc2c(c1)OCCO2)c1cc2sccc2n1Cc1ccccc1	7	/	4	2	1989*	/

Screens as filed in PubChem BioAssay.
